The values below come from PubChem BioAssay (EPA / NIEHS).

As a reminder, the AC50 is the concentration at which the activity in the assay is half-maximal.

Assay [1] can be described thus: ATG_E_Box_CIS: Attagene CIS-FACTORIAL HepG2 Assay for human Enhancer Box (E-box) (AID 2282936). The following applies: HepG2 E-box cis-reporter transcription, actives raise or lower the signal. A digest of the protocol: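 E-box-driven reporter transcripts measured in transiently transfected HepG2 after 24 h exposure: RNA reverse-transcribed, PCR-amplified, fluorescently labelled, digested and resolved by capillary electrophoresis. Gain or loss relative to DMSO.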

Assay [2] is described as follows: ATG_M_61_CIS: Attagene CIS-FACTORIAL HepG2 Assay for M61 Transcription Factor (Internal Marker) (AID 2282937). The following applies: HepG2 Attagene CIS-FACTORIAL M61 internal marker reporter; actives raise or lower the signal. An outline of the steps:
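Fluorescence from labelled cDNA fragments, separated by capillary electrophoresis, quantifies reporter induction. HepG2 cells bearing transiently transfected cis-promoter MRTUs were incubated with test chemical for 24 h; DMSO defined baseline for gain/loss fitting.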

Assay [3] in a line: ATG_EGR_CIS: Attagene CIS-FACTORIAL HepG2 Assay for human Early Growth Response 1 (EGR1) (AID 2282938). Conditions: HepG2 Attagene CIS-FACTORIAL EGR reporter mRNA; actives raise or lower the signal. A digest of the protocol: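 Cell-based multiplex transcription assay: HepG2 carrying transfected cis-element reporter units, 24 h chemical treatment. Fluorescence from capillary electrophoresis of RT-PCR products gives mRNA levels; fitting is bidirectional relative to DMSO.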

Assay [4] in a line: ATG_ERE_CIS: Attagene CIS-FACTORIAL HepG2 Assay for Estrogen Response Element (ERE) (AID 2282940). The following applies: HepG2 ERE cis-reporter, Attagene RNA transcript; actives raise or lower the signal. A digest of the protocol:
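Human liver cells (HepG2) bearing transiently transfected, promoter-regulated reporter units were exposed 24 h. Reporter mRNA induction was detected by capillary electrophoresis of labelled RT-PCR products and fitted bidirectionally to DMSO.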

Assay [5] is described as follows: ATG_Ets_CIS: Attagene CIS-FACTORIAL HepG2 Assay for human Erythroblast Transformation Specific (ETS) (AID 2282941). The following applies: HepG2 ETS cis-reporter transcription, actives raise or lower the signal. A digest of the protocol: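 Cis-regulated reporter mRNA induction in HepG2 (transient transfection), 24 h exposure, RT-PCR plus capillary electrophoresis detection; DMSO serves as negative control and baseline.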

The target of assay [6] is Hepatocyte nuclear factor 3-beta (Homo sapiens) (UniProt Q9Y261). The assay can be described thus: ATG_FoxA2_CIS: Attagene CIS-FACTORIAL HepG2 Assay for human Forkhead box A2 (FOXA2) (AID 2282942). Conditions: HepG2 cis-reporter transcription factor activity, 24 h; actives raise or lower the signal. A digest of the protocol: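 In transiently transfected human HepG2 cells, promoter-driven reporter mRNA levels after 24 h chemical exposure are determined via RT-PCR with capillary electrophoresis. DMSO serves as baseline for bidirectional fitting.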

Assay [7] can be described thus: ATG_FoxO_CIS: Attagene CIS-FACTORIAL HepG2 Assay for human Forkhead box O (FoxO) (AID 2282943). Conditions: HepG2 Attagene cis-reporter, FoxO element, mRNA; actives raise or lower the signal. A digest of the protocol: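 HepG2, transient MRTU transfection (cis element, endogenous TFs). Dose 24 h. TriZol RNA → oligo(dT) RT → PCR → 6-FAM primer extension → HpaI cut → CE. Gain/loss vs DMSO.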

Assay [8] can be described thus: ATG_GATA_CIS: Attagene CIS-FACTORIAL HepG2 Assay for human GATA Binding Protein (AID 2282944). The following applies: HepG2 GATA cis-element reporter, Attagene multiplex mRNA; actives raise or lower the signal. An outline of the steps:
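Transfected cis-reporter HepG2 cells were treated with chemicals for 24 hours. Total RNA was then converted to cDNA, amplified with reporter-specific primers and analysed by fluorescent capillary electrophoresis, using DMSO-treated wells as baseline.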

Assay [9] can be described thus: ATG_GLI_CIS: Attagene CIS-FACTORIAL HepG2 Assay for human Zinc Finger Protein GLI1 (AID 2282945). Conditions: HepG2, Attagene cis-factorial reporter mRNA, GLI element; actives raise or lower the signal. A digest of the protocol: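 Bidirectional curve fits relative to DMSO, using reporter mRNA levels from RT-PCR plus capillary electrophoresis. Cells were HepG2 transiently carrying cis-regulated reporter constructs, harvested 24 h after dosing.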

A short description of assay [10]: ATG_GRE_CIS: Attagene CIS-FACTORIAL HepG2 Assay for human Glucocorticoid Response Elements (GRE) (AID 2282947). The following applies: HepG2 GRE cis-reporter, Attagene multiplex mRNA; actives raise or lower the signal. An outline of the steps:
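Reporter transcripts read by RT-PCR with capillary electrophoresis fluorescence after a 24 h chemical exposure of HepG2 cells transiently transfected with multiple cis-element reporter units. Gain or loss fitted against DMSO.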

Assay [11] in a line: ATG_ISRE_CIS: Attagene CIS-FACTORIAL HepG2 Assay for human Interferon Regulatory Factor 1 (IRF1) binding to an Interferon-Stimulated Response Element (ISRE) (AID 2282948). Conditions: HepG2 ISRE cis-reporter (Attagene), mRNA transcription readout; actives raise or lower the signal. An outline of the steps:
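Multiplexed mRNA reporter readout in human liver HepG2 cells: cis-element-driven reporters transfected, compound added for 24 h, transcripts amplified, fluorescently labelled and sized by capillary electrophoresis; curve fitting bidirectional against DMSO.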

Assay [12] in a line: ATG_M_32_CIS: Attagene CIS-FACTORIAL HepG2 Assay for M32 Transcription Factor (Internal Marker) (AID 2282949).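 Further: background control marker of the multiplexed CIS panel rather than a real target.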 The following applies: HepG2 Attagene cis-factorial M32 reporter, mRNA; actives raise or lower the signal. A digest of the protocol: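 HepG2 human liver cells transiently transfected with cis-promoter-driven multiple reporter transcription units, dosed 24 h. Reporter mRNA quantified by RT-PCR, FAM-labelled primer extension, HpaI digest and capillary electrophoresis; bidirectional fit versus DMSO baseline.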

The nature of assay [13]: ATG_M_06_CIS: Attagene CIS-FACTORIAL HepG2 Assay for M06 Transcription Factor (Internal Marker) (AID 2282950). Conditions: HepG2 Attagene CIS-FACTORIAL M06 internal marker reporter; actives raise or lower the signal. An outline of the steps:
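Cells (HepG2, transiently carrying cis-driven reporter units) receive chemical for 24 h before RNA isolation. Reporter cDNA is PCR-amplified, FAM-labelled by primer extension, HpaI-digested and sized on a capillary analyser.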

Assay [14] deals with Hypoxia-inducible factor 1-alpha (Homo sapiens) (UniProt Q16665). The assay can be described thus: ATG_HIF1a_CIS: Attagene CIS-FACTORIAL HepG2 Assay for human Hypoxia Inducible Factor 1 (HIF1A) (AID 2282951). The following applies: HepG2 Attagene cis-factorial HIF1a reporter transcription; actives raise or lower the signal. An outline of the steps:
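In this multiplexed cell assay, HepG2 cells bearing transfected cis reporters are dosed for 24 h and reporter mRNA is read by RT-PCR plus capillary electrophoresis; signal increases and decreases are both scored against DMSO.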

Assay [15] has as its target Hepatocyte nuclear factor 6 (Homo sapiens) (UniProt Q9UBC0). The assay can be described thus: ATG_HNF6_CIS: Attagene CIS-FACTORIAL HepG2 Assay for human Hepatocyte Nuclear Factor 6 (HNF6) (AID 2282952). The following applies: HepG2 Attagene cis-factorial HNF6 reporter transcription; actives raise or lower the signal. A digest of the protocol: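 Using cis-element reporters in HepG2 liver cells, the assay tracks endogenous factor-driven transcription 24 h post-dosing. Signal comes from 6-FAM-labelled, HpaI-digested RT-PCR fragments, with gain or loss scored against DMSO.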

Assay [16] concerns the target Heat shock factor protein 1 (Homo sapiens) (UniProt Q00613). The experiment in a line: ATG_HSE_CIS: Attagene CIS-FACTORIAL HepG2 Assay for human Heat Shock Transcription Factor 1 (HSE) (AID 2282953). Conditions: HepG2 HSE cis-reporter, Attagene RNA transcription; actives raise or lower the signal. An outline of the steps:
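Liver-derived HepG2 cells carry transiently introduced multiple reporter units governed by cis promoters. Reporter RNA measured 24 h post-dose through reverse transcription, PCR amplification, fluorescent labelling and capillary electrophoresis, normalised to DMSO.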

The nature of assay [17]: ATG_MRE_CIS: Attagene CIS-FACTORIAL HepG2 Assay for human Metal Responsive Element (MRE) (AID 2282954). The following applies: HepG2 MRE cis-reporter transcription, Attagene multiplex; actives raise or lower the signal. An outline of the steps: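 Endogenous MRE-dependent transcription read as reporter mRNA in transiently transfected human HepG2 cells at 24 h. RNA reverse-transcribed, PCR-amplified, labelled and resolved by capillary electrophoresis; gain or loss relative to DMSO.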

Assay [18] in a line: ATG_PBREM_CIS: Attagene CIS-FACTORIAL HepG2 Assay for human Phenobarbital-responsive Enhancer Module (PBREM) (AID 2282955). The following applies: HepG2 PBREM cis-reporter, Attagene multiplexed transcription; actives raise or lower the signal. A digest of the protocol: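 After a 24 h incubation with test chemical, transfected HepG2 cells yield total RNA; reporter-specific RT-PCR products are fluorescently labelled, HpaI-digested and resolved by capillary electrophoresis against ROX size standards.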

The target of assay [19] is Bile acid receptor (Homo sapiens) (UniProt Q96RI1). The assay can be described thus: ATG_IR1_CIS: Attagene CIS-FACTORIAL HepG2 Assay for human Nuclear Receptor Subfamily 1 Group H Member 4 (NR1H4), IR1 submotif (AID 2282946). The following applies: IR1 reporter transcription, actives raise or lower the signal. A digest of the protocol:
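HepG2 cells transiently transfected with multiplexed cis-element reporter units read endogenous transcription factor activity. After 24 h compound exposure, reporter mRNA was quantified by RT-PCR, fluorescent labelling, HpaI digestion and capillary electrophoresis; bidirectional fitting versus DMSO baseline.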

Assay [20] in a line: ATG_M_19_CIS: Attagene CIS-FACTORIAL HepG2 Assay for M19 Transcription Factor (Internal Marker) (AID 2282939). The following applies: HepG2 Attagene CIS-FACTORIAL M19 internal marker reporter; actives raise or lower the signal. An outline of the steps:
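Chemical-treated HepG2 (24 h) with MRTU constructs; reporter transcripts detected by fluorescent RT-PCR fragment analysis on capillary electrophoresis. Internal background marker, DMSO as baseline.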

“And” between values parts separate entries of the source, which are not always exact repeats. Identical values can stand only once. More than one record can exist for a structure, and the calls need not agree. The source made the active and inactive calls. How the source made its calls: active means hit-call score of the fitted dose curve at least 0.9, where 1 is the maximum; inactive means score below 0.9.

Chain of Hypoxia-inducible factor 1-alpha (Homo sapiens) (Q16665 whole entry, looked up): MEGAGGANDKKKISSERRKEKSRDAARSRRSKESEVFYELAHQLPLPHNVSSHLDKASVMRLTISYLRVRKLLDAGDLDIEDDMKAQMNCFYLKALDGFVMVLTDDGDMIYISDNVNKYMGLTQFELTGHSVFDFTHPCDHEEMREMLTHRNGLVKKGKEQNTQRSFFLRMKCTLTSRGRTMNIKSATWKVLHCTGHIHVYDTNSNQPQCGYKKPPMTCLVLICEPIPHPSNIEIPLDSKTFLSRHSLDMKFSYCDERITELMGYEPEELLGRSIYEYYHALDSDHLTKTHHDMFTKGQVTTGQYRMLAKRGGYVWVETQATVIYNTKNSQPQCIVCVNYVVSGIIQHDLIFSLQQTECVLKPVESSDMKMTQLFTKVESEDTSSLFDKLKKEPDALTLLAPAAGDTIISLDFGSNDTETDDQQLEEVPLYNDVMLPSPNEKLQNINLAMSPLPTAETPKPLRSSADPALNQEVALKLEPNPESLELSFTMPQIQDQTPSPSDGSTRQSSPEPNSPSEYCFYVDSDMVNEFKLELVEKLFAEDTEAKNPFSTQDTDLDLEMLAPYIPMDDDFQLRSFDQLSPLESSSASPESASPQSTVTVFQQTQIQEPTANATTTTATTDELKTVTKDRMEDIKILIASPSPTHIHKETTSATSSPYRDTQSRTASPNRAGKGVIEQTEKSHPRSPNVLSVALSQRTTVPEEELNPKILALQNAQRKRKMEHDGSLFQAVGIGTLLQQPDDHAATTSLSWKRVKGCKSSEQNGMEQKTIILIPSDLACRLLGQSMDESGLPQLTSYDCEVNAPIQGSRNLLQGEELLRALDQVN
Chain of Bile acid receptor (Homo sapiens) (Q96RI1 whole entry, looked up): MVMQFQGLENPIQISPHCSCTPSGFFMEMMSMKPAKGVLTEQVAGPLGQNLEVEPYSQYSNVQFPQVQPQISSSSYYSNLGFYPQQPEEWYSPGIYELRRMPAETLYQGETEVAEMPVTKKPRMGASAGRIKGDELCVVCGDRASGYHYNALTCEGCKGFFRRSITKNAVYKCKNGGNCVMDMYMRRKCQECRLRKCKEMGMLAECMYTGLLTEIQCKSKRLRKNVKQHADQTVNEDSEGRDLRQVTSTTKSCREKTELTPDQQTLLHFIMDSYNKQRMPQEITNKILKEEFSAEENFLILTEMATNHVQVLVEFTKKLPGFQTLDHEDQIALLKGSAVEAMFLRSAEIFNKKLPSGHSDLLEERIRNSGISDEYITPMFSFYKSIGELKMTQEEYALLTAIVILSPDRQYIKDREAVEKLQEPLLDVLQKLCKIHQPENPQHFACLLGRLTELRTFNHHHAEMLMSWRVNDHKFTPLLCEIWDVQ
Chain of Heat shock factor protein 1 (Homo sapiens) (Q00613 whole entry, looked up): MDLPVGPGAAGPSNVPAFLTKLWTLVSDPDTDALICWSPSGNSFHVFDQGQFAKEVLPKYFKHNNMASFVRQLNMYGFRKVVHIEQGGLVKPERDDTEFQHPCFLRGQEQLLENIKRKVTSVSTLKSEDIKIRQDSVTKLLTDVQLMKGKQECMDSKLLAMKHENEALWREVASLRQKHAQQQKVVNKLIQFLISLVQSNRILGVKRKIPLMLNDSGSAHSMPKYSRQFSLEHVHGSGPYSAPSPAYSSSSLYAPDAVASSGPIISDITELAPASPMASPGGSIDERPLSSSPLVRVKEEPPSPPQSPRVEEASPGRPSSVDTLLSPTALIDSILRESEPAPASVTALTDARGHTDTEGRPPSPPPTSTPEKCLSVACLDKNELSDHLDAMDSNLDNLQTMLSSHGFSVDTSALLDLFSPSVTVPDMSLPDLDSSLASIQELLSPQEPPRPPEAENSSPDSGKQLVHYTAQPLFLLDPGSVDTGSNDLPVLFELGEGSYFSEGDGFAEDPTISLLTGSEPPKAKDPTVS
Chain of Hepatocyte nuclear factor 6 (Homo sapiens) (Q9UBC0 whole entry, looked up, the tested form may be a part): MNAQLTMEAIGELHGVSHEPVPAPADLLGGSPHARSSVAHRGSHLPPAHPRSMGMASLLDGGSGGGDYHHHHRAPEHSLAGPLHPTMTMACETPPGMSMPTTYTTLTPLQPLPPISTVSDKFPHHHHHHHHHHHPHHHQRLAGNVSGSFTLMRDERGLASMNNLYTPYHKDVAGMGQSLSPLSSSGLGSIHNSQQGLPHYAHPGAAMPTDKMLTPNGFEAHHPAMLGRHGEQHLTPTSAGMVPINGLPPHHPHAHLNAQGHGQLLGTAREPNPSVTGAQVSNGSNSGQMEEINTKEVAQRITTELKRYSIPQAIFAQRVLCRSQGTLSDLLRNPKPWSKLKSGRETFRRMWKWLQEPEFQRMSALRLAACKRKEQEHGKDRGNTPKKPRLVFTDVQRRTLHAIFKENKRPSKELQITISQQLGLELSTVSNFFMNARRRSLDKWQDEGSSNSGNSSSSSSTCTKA
Chain of Hepatocyte nuclear factor 3-beta (Homo sapiens) (Q9Y261 whole entry, looked up): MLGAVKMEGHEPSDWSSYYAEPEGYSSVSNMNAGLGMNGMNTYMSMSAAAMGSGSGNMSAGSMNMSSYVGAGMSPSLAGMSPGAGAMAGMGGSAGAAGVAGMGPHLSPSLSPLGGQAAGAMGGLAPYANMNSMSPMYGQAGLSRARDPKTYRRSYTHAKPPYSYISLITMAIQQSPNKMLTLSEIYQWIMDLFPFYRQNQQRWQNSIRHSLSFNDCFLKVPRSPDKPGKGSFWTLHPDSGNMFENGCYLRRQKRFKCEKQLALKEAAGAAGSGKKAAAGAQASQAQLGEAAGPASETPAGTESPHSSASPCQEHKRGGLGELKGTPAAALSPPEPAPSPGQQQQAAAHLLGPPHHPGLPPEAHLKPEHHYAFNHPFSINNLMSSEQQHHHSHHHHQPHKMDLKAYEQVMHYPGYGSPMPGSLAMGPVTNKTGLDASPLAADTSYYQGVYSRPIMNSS

`CCCCCCCCN(C)CCCCCCCC`: the outcome in assay [1], in [2], in assay [3], in [5], in assay [6] and in assay [7] was inactive. The result in assay [8], in assay [9], in [10], in assay [11], in [12] and in [13] was inactive. Further, the call in assay [14], in assay [15], in assay [16], in assay [17] and in assay [18] was inactive. Besides, in assay [4], the AC50 is 30200 nM (active).

Take `CCCCCCCCCCCC[N+](C)(C)C`: the AC50 in [1] was 33.4 µM (active) and 22.5 µM (active); in assay [11] it was 16.6 µM (active) and 15.3 µM (active); in [17], 33400 nM (active). In addition, the result in assay [2], in assay [3], in assay [5], in [6], in assay [7] and in assay [8] was inactive. The compound was called inactive in assay [9], in assay [19], in assay [10], in [12], in assay [13] and in assay [14]. Also, the compound was classed as inactive in assay [15], in [16], in [17] and in [18].

On to `c1ccc2n[nH]nc2c1`, for which the outcome in assay [1], in assay [2], in assay [3], in assay [20], in assay [5] and in assay [6] was inactive. Besides, the call in [8], in [9], in assay [10], in [11], in assay [12] and in assay [13] was inactive. In addition, the compound was classed as inactive in [14], in assay [15], in assay [16], in assay [17] and in [18].

With `O=C(O)c1ccccc1C(=O)OCc1ccccc1`, the result in assay [1], in assay [2], in assay [3], in assay [4], in assay [5] and in assay [6] was inactive. For the same compound, the outcome in assay [8], in assay [9], in [19], in [10], in [11] and in [12] was inactive. The call in [13], in [14], in assay [15], in [16], in assay [17] and in [18] was inactive.

On to `CO[C@H]1/C=C/O[C@@]2(C)Oc3c(C)c(O)c4c(O)c(c(/C=N/N5CCN(C)CC5)c(O)c4c3C2=O)NC(=O)/C(C)=C\C=C\[C@H](C)[C@H](O)[C@@H](C)[C@@H](O)[C@@H](C)[C@H](OC(C)=O)[C@@H]1C`, for which the result in [1], in assay [2], in [3], in assay [5], in assay [6] and in assay [7] was inactive. The compound was classed as inactive in assay [8], in [9], in [11], in assay [12], in assay [13] and in assay [15]. In addition, the compound was called inactive in [16], in assay [17] and in assay [18].

For the compound `COc1cc(C(=O)NC2CCN(C)CC2)ccc1Nc1ncc2c(n1)N(C1CCCC1)CC(F)(F)C(=O)N2C`, the result in assay [1], in [2], in assay [4], in assay [6], in assay [8] and in assay [9] was inactive. The call in assay [19], in assay [12], in [13], in assay [14], in assay [15] and in assay [16] was inactive. Also, in assay [18], the result was inactive. For the same compound, the AC50 in assay [3] is 2260 nM (active); in [5], 1550 nM (active); in assay [7], 3630 nM (active); in [10], 872 nM (active); in assay [11], 4.8 µM (active); in assay [17], 2370 nM (active).
